From PubChem
The entries come from a sample that favours hits as a whole.
GLP1R cytotox – cytotoxicity counter-screen for GLP-1 receptor inverse agonists; HEK293 cAMP-luciferase reporter cells, luminescence, 24 h; Potency, µM (highest dose often 38.3 µM), for the others: top-dose activity change, negative = inhibition, usual class: inhibitors; AID 624418; 410,000 compounds, 0.13% hits;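 further: loss of luciferase light is scored as toxicity; potency means the concentration at half of the fitted maximal effect; on the % scale 0 is the no-effect control and ±100 the full control effect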
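Quantitative HTS format, 1536 wells, 200 cells/uL seeded. Compounds: 23 nL, 24 h, 37 °C. Detection: luciferase reagent, luminescence at 12 min RT; decreased signal taken as cytotoxic.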
TSHR antagonist – human thyrotropin receptor antagonism. P16473. TSHR-expressing cells, TSH-stimulated cAMP HTRF, 2 h; hits give low values. activity change, negative = inhibition, % at 11.5 µM. 330,000 compounds, 0.2% hits. AID 504810;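 active means activity change below a set negative limit, meaning inhibition stronger than a set level, cut at about -70% in these data; inconclusive means activity change between two set negative limits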; further: on the % scale 0 is the no-effect control and ±100 the full control effect
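TSHR-expressing cells, 200/well, pre-treated with compound, then stimulated with EC80 TSH (4nM final) for 2 hours at 37 deg C. cAMP measured by competitive HTRF: anti-cAMP cryptate antibody in lysis buffer plus cAMP-d2, read after 30 minutes at room temperature.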
RXFP1 ag – RXFP1 (human) receptor agonism; HEK293T-RXFP1 cAMP TR-FRET, 30 min; response scale: percent of porcine relaxin response, buffer zero; Potency, µM (highest dose often 57.5 µM), for the others: at the top dose activation, most hits filed as activators; 370,000 compounds, 0.3% hits; AID 2676; further: potency means the concentration at half of the fitted maximal effect; on the % scale 0 is the no-effect control and ±100 the full control effect; nearly all actives have a fitted effect of over 60% in size
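HEK293T cells stably expressing RXFP1 were pretreated with the PDE4 inhibitor Ro 20174, exposed to compounds for 30 min at 37C, lysed, and cAMP was read by TR-FRET. Data normalized to buffer (basal) and 29 nM porcine relaxin (100%).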
PTHR1 agonist – PTHR1 (human) receptor agonism. Q03431. 410,000 compounds, 0.075% hits. HEK293 GP2 PTHR1 cells, GloSensor cAMP luminescence, 1 h. Potency, µM (titrated, usually from 115 µM), for inactives: at the highest dose activation, usual class: activators. AID 743266; further: potency means the concentration at half of the fitted maximal effect; nearly all actives have a fitted effect of over 55% in size
Target sequence (Q03431 whole entry, looked up): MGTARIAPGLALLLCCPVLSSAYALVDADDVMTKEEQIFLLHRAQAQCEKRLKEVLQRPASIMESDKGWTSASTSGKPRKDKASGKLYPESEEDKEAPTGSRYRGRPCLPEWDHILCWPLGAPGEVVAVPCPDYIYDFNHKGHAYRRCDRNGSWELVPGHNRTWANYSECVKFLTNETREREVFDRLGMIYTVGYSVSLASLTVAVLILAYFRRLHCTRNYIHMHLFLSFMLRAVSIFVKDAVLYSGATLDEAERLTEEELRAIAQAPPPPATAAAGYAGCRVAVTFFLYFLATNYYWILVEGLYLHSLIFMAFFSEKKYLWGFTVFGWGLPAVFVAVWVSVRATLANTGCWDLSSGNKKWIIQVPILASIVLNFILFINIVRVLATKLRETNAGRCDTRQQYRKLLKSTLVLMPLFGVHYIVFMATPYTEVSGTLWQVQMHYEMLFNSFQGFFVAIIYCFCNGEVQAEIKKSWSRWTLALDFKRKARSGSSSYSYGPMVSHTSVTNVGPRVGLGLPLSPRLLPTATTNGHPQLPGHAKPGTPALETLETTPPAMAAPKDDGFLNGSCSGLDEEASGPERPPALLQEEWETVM
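HEK-293-derived GP2 cells expressing PTHR1 and a GloSensor cAMP reporter, 3,000/well, plated overnight, given luciferin plus IBMX (each 0.5 mM as added) for 1 h at 37 °C, then compound for 1 h at 37 °C. Luminescence was read after 15 min at room temperature.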
NPSR antagonist – antagonists of human neuropeptide S receptor cAMP signaling; 220,000 compounds, 1% hits; CHO-NPSR cells, cAMP TR-FRET, antagonist mode; Potency, µM (titrated, usually from 38.3 µM), for inactives: at the top dose activity change, negative = inhibition, most hits filed as inhibitors; AID 1461; further: potency means the concentration at half of the fitted maximal effect; on the % scale 0 is the no-effect control and ±100 the full control effect; nearly all actives have a fitted effect of over 50% in size
RXFP1 antagonist – RXFP1 (human) relaxin receptor antagonism; Q9HBX9; HEK293-RXFP1, relaxin-stimulated cAMP HTRF, 30 min; hits give low values; activity change, negative = inhibition, % at 57.5 µM; 350,000 compounds, 0.59% hits;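 active means activity change of -60% or lower, but not beyond a set lower limit; inconclusive means change between -60% and -40%, or beyond the set limit; inactive means change above -40%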; further: on the % scale 0 is the no-effect control and ±100 the full control effect
An asterisk follows results filed as active; i = inactive; ? = inconclusive; nt = no result shown; [ ] = remark or other dose. Unless noted, the call rests on the fitted dose curve; in most records, active means well fitted curve in the direction sought with a large enough effect; inconclusive means small, poorly fitted or top-dose-only effect, or another doubt; inactive means no such curve, though single readings can be large; an effect the other way counts as inactive or inconclusive.

SMILES	GLP1R cytotox	TSHR antagonist	RXFP1 ag	PTHR1 agonist	NPSR antagonist	RXFP1 antagonist
CC(=O)c1cccc(NC(=O)c2ccc3c(c2)CCCC3)c1	?	-130.6*	0.6%	-3.8%	nt	8.5
COC(=O)CN(c1ccc(C)cc1)S(=O)(=O)c1ccc2c(c1)n(C)c(=O)c(=O)n2C	0.2%	-95.6*	2.5%	i	-2.7%[46.1 µM]	5.5
N#CC(C#N)=C1C=CC=CN1/C(=C\c1ccccc1)C(=O)c1cccs1	149.3%	29.4	0.5%	-23.9%	?	0.0
Cc1ccc2c(CSc3nc4nc(C)cc(C)n4n3)cc(=O)oc2c1	2.7%	-18.6	10.3%	i	10µM*	-12.1
O=C1C2C=CC=CC2=NC(=S)N1CCN1CCC(=C(c2ccc(F)cc2)c2ccc(F)cc2)CC1 (stereo not drawn)	nt	-22.0	nt	nt	-16.9%[46.1 µM]	nt
O=C(O)CCS(=O)(=O)c1nc(-c2cccs2)cc(C(F)(F)F)n1	-4.3%	-3.1	2.1%	i	-5.9%[46.1 µM]	3.9
C(=N\N1CCN(Cc2cccc3ccccc23)CC1)/c1cccnc1	-10.9%	-81.8*	0.3%	-46.5%	-13.2%[46.1 µM]	1.3
CCCCn1c(NS(=O)(=O)c2ccccc2)c(S(=O)(=O)c2ccc(C)cc2)c2nc3ccccc3nc21	-2.1%	16.2	?	-41.1%	11.2%[46.1 µM]	-4.7
CCC(=O)Nc1cc(C(=O)OCC(=O)c2ccc(Cl)cc2Cl)ccc1C	-3.8%	-9.3	3.5%	-10.9%[57.5 µM]	-16.7%[46.1 µM]	-30.7
COc1ccc(-c2ncncc2-c2csc(C)n2)c(O)c1OC	1.8%	8.4	0.4%	-8.5%[57.5 µM]	-2.7%[46.1 µM]	6.2
CC1CCN(CCCCOc2ccc([N+](=O)[O-])cc2)CC1	-0.9%	6.4	-2.0%	i	-9.2%[46.1 µM]	-4.7
O=C(CCCn1c(=S)[nH]c2ccsc2c1=O)NCCc1ccccc1	5.0%	-8.2	6.6%	-7.5%	nt	-94.3*
CCCCN(C)CCNC(=S)Nc1ccc2nc(N3CCN(CC)CC3)cc(C)c2c1	5.01µM*	1.5	5.5%	24.2%	nt	1.6
ClC(Cl)(c1nnnn1-c1ccccc1)c1nnnn1-c1ccccc1	?	-5.9	1.2%	i	-3.4%	-91.0*
CCOC(=O)c1sc(N)nc1C(F)(F)F	2.4%	nt	nt	i	nt	1.0
Clc1cccc(-c2noc3ncnc(NC4CCCCC4)c23)c1	15.0%	nt	11.4%	?	nt	nt
COc1ccc(C(=O)Nc2ccc(N(C)Cc3ccccc3)c(C(=O)O)c2)cc1	-6.1%	nt	-0.4%	-5.9%	nt	-6.4
CC(=O)c1ccc(NC2=C(N3CCOCC3)C(=O)c3ccccc3C2=O)cc1	?	-14.3	-0.5%	-47.3%	-27.9%[46.1 µM]	-37.6
Cc1cc(CCCOc2c(C)cc(-c3noc(C(F)(F)F)n3)cc2C)on1	nt	nt	nt	nt	nt	-28.8
O=C(Nc1ccc2oc(-c3cc(Br)ccc3Cl)nc2c1)c1cc2ccccc2o1	-0.1%	nt	20µM*	-39.5%	nt	5.5
O=C(CN1C(=O)c2ccccc2S1(=O)=O)c1ccc(Cl)cc1Cl	7.7%	nt	nt	-3.0%	nt	1.6
Cc1cccc(C(=O)Nc2ccc3nc(SCC(=O)N4CCCC4)sc3c2)c1	-10.9%	nt	-1.6%	-24.2%	nt	-66.1*
CCCCCn1c(NC(=O)c2ccco2)c(S(=O)(=O)c2ccc(C)cc2)c2nc3ccccc3nc21	189.8%	-9.4	18.8%	-25.0%[57.5 µM]	12.6µM*	-0.3
Cc1cccc(C(=O)NC(=S)NNC(=O)c2ccc(Cl)cc2)c1	-21.0%	-36.3	-0.3%	-10.2%	-13.1%	-96.5*
O=C(Nc1cc(-c2nc3cc(Cl)ccc3o2)ccc1Cl)c1ccco1	2.5%	nt	10.0%	i	nt	nt
SMILES	GLP1R cytotox	TSHR antagonist	RXFP1 ag	PTHR1 agonist	NPSR antagonist	RXFP1 antagonist
COc1ccc(CCn2c(C3CCCCC3)nc3c(c(=O)c4ccccc4n3C)c2=O)cc1	5.01µM*	-8.0	4.1%	-28.5%	?	-3.7
COC(=O)c1ccc(NC(C)=O)cc1OC	nt	nt	nt	nt	nt	-10.6
COc1cc(C(C[N+](=O)[O-])c2c(N)n(C)c(=O)n(C)c2=O)ccc1O (stereo not drawn)	-4.0%	-1.7	-1.8%	-40.9%	8.1%	-5.3
COc1ccc(OC)c(C2C=C(C34CC5CC(CC(C5)C3)C4)NC(=S)N2)c1 (stereo not drawn)	?	-16.8	4.7%	-1.4%	-38.0%	-1.6
CC1CCN(C(=O)c2cccc(NC(=O)c3nsc4ccccc34)c2)CC1	-13.6%	nt	2.4%	-40.7%	nt	-22.2
Cc1[nH]c2ccc(F)cc2c1CCN(Cc1cccnc1)C(=S)Nc1cccc(F)c1	-10.9%	-4.3	-0.1%	-8.4%	10µM*	-3.4
CC[C@@H]([C@H](C)O)n1ncn(-c2ccc(N3CCN(c4ccc(OC[C@@H]5CO[C@@](Cn6cncn6)(c6ccc(F)cc6F)C5)cc4)CC3)cc2)c1=O	nt	nt	nt	nt	nt	-19.8
S=C(N/N=C/c1cccs1)NC1CC2CCC1C2 (stereo not drawn)	2.1%	-6.1	0.4%	-27.6%	44.7%	-67.1*
COCc1ccc(O)c2ncccc12	?	-7.5	-1.0%	i	3.98µM*	?
O=C(/C=C/c1ccccc1)NC(=S)Nc1ccc(CN2CCOCC2)cc1	?	-9.2	1.7%	-32.6%	-13.1%	-62.7*
CCOc1cccc(/C=C2/NC(=O)N(CC(=O)Nc3cccc(C)c3)C2=O)c1O	19.3%	32.5	-0.8%	-8.5%	-5.1%	-77.4*
Cc1cn2c(=O)cc(COc3ccc(C(C)(C)C)cc3)nc2s1	-10.4%	nt	9.3%	-27.8%	nt	nt
COc1ccc(-c2csc(NC(=O)c3ccccc3NS(=O)(=O)c3ccc(C)cc3)n2)cc1	5.4%	-81.7*	3.1%	-95.9%	-41.3%	?
CN(Cc1ccccc1)C(=O)COC(=O)C1CCN(S(=O)(=O)c2ccc(Cl)c(C(F)(F)F)c2)CC1	3.0%	0.9	-0.1%	-10.2%	nt	-96.0*
Cc1cccc(Nc2nc(N)c([N+](=O)[O-])c(N3CC(C)CC(C)C3)n2)c1 (stereo not drawn)	?	-4.8	0.4%	-22.0%	?	-25.9
O=C(COC(=O)c1ccc(O)cc1O)Nc1cc(-c2ccccc2)nn1-c1ccccc1	-21.5%	-17.0	-1.1%	-33.0%	nt	-73.3*
Oc1cccc(Nc2nc(O)c(/C=C3\C=Nc4ccccc43)s2)c1	-5.6%	-20.5	1.1%	i	?	-1.0
c1ccc(Nc2nc(Nc3ccccc3)nc(N3CCNCC3)n2)cc1	?	-8.2	1.3%	?	nt	-100.5*
CN1CCC(N(Cc2cccs2)c2ccccc2)CC1	nt	nt	nt	nt	nt	-10.2
CCOC(=O)/C(C#N)=C\c1cccnc1	1.0%	9.3	0.2%	i	15.1%	-5.8
CCS(=O)(=O)c1nc(S(=O)(=O)c2ccc(C)cc2)c(N2CCN(C)CC2)s1	-9.3%	18.0	25.1µM*	-19.1%	nt	6.3
O=C1C(O)=C(O)C(=O)c2ccccc21	-4.7%	nt	nt	-4.7%	nt	nt
O=C(N/N=C/c1cnc(N2CCCCC2)s1)c1ccc(C(F)(F)F)cc1	2.6%	-2.0	-1.8%	i	-11.0%	-1.1
